According to PubChem BioAssay AID1541 (National Center for Advancing Translational Sciences (NCATS), 2009):
Inconclusive results are not listed. Calls of active or inactive are those of the source. Calls come from the whole dose curve; as a rule, active = well fitted activation curve with a large enough effect; inconclusive = small, poorly fitted or top-dose-only effect, or effect the other way; inactive = no such curve, though single readings can be large or run the other way.

Target: Pyruvate kinase PKLR (Homo sapiens) (UniProt P30613)
Sequence (P30613 whole entry, looked up): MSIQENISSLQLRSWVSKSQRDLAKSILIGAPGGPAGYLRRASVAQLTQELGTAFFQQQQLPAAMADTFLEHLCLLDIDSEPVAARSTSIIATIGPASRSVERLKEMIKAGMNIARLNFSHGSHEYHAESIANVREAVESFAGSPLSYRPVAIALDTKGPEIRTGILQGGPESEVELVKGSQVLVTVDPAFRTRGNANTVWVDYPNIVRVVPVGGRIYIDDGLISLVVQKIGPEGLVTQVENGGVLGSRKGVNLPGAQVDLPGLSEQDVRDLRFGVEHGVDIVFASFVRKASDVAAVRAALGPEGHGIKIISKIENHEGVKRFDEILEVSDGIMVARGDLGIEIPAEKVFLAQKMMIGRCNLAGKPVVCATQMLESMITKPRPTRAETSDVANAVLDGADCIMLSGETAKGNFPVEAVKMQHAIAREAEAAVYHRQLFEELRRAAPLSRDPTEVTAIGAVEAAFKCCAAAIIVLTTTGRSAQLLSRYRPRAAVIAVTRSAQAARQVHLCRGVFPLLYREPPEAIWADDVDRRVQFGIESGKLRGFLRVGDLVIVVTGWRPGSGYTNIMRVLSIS
Experiment: Secondary assay for Activators of Human Liver Pyruvate Kinase
Settings: purified hPK-L, LDH-coupled NADH fluorescence kinetic; series mostly up to 57.5 µM; activation: at the top concentration
Excerpt: Confirmatory assay NIH Chemical Genomics Center [NCGC] Matthew G. Vander Heiden, M.D., Ph.D. [Harvard Medical School, 77 Avenue Louis Pasteur, Boston, MA 02115] NCGC Assay Overview: Human pyruvate kinase liver (hPK-L)enzyme was supplied as a highly purified (>95% pure) preparation from Harvard Medical School and a secondary assay was used to evaluate compounds. This assay couples the formation of pyruvate from hPK-R using lactate dehydrogenase (LDH) and NADH. The depletion of NADH is followed in a fluorescent-based kinetic assay that follows the formation of pyruvate to lactate, as catalyzed LDH. Pyruvate kinase substrates, PEP and ADP, were present in the assay at 0.1 mM and 4 mM respectively. In this kinetic assay initial rates were determined by following the fluorescence of NADH depletion.
NCGC Assay Protocol Summary: Three uL of substrate mix (final concentration, 50 mM Tris-Cl pH 8.0, 200 mM KCl, 15 mM MgCl2, 0.1 mM PEP, 4.0 mM ADP, and 0.2 mM NADH) was dispensed into black-solid 1536 well plates. 23 nL of compounds were delivered by a pin tool and 1 uL of enzyme mix (final concentrations, 10 nM hPK-L and 1 uM of LDH) was added. Plates were immediately placed in ViewLux (Perkin Elmer) and NADH fluorescence was determined at 30 second exposure intervals for between 3 and 6 minutes. Data were normalized to the uninhibited and EC100 activation using known activators such as fructose-bis-phosphate.

SMILES | activation | Potency
Cc1nc2ccc(S(=O)(=O)N3CCN(S(=O)(=O)c4c(F)cccc4F)CC3)cc2s1 | 9.53% (inactive) | 
Cc1cc2c(s1)c1cnn(Cc3ccccc3F)c(=O)c1n2C |  | 3520 nM (active)
O=S(=O)(c1ccc2c(c1)OCCO2)N1CCN(S(=O)(=O)c2cccc[n+]2[O-])CC1 | -9.32% (inactive) | 
COc1ccc(S(=O)(=O)N2CCN(S(=O)(=O)c3ccc4c(c3)OCCO4)CC2)cc1 | 11.4% (inactive) | 
Cn1c2cc(B(O)O)sc2c2cnn(Cc3c(F)cccc3Cl)c(=O)c21 | 4.69% (inactive) | 
COc1cccc(Cn2ncc3c4sc(B(O)O)cc4n(C)c3c2=O)c1 | 35.1% (inactive) | 
COc1ccc(Cn2ncc3c4sc(C)cc4n(C)c3c2=O)cc1F | -10.5% (inactive) | 
O=S(=O)(c1c(F)cccc1F)C1CCN(S(=O)(=O)c2ccc3c(c2)OCCO3)CC1 | -4.49% (inactive) | 
O=S(=O)(NCC1CN(S(=O)(=O)c2ccc3c(c2)OCCO3)C1)c1c(F)cccc1F | -10.5% (inactive) | 
Cn1c2cc(Br)sc2c2cnn(Cc3c(F)cccc3F)c(=O)c21 | 31.7% (inactive) | 
O=S(=O)(NCCCCNS(=O)(=O)c1c(F)cccc1F)c1ccc2c(c1)OCCO2 | 9.7% (inactive) | 
CC(=O)c1cc2c(s1)c1cnn(Cc3ccccc3F)c(=O)c1n2C |  | 794 nM (active)
Cc1cc2c(s1)c1cnn(Cc3c(F)cccc3Cl)c(=O)c1n2C | 12.8% (inactive) | 
O=S(=O)(c1ccc2ccccc2c1)N1CCN(S(=O)(=O)c2c(F)cccc2F)CC1 | 4.89% (inactive) | 
Cn1c2cc(Br)sc2c2cnn(Cc3c(F)cccc3Cl)c(=O)c21 |  | 7940 nM (active)
O=S(=O)(c1ccc2c(c1)OCCO2)N1CCN(S(=O)(=O)c2ccccn2)CC1 | 10.7% (inactive) | 
Cn1ccc2cc(S(=O)(=O)N3CCN(S(=O)(=O)c4c(F)cccc4F)CC3)ccc21 | 5.33% (inactive) | 

SMILES | activation | Potency
COc1cccc(Cn2ncc3c4sc(Br)cc4n(C)c3c2=O)c1 | -23.6% (inactive) | 
O=C1CN(S(=O)(=O)c2ccc3c(c2)OCCO3)CCN1S(=O)(=O)c1c(F)cccc1F | 1.7% (inactive) | 
COc1cc2c(s1)c1cnn(Cc3ccccc3F)c(=O)c1n2C |  | 2510 nM (active)
Cn1c2cc(B(O)O)sc2c2cnn(Cc3ccccc3F)c(=O)c21 | -4.09% (inactive) | 
Cc1cc2c(s1)c1c(C)nn(Cc3ccccc3F)c(=O)c1n2C | 27.8% (inactive) | 
O=S(=O)(NC1CCC(NS(=O)(=O)c2c(F)cccc2F)CC1)c1ccc2c(c1)OCCO2 (stereo not drawn) | -4.61% (inactive) | 
O=S(=O)(c1ccc2c(c1)OCCCO2)N1CCN(S(=O)(=O)c2c(F)cccc2F)CC1 | 2.62% (inactive) | 
Cn1c2cc(CO)sc2c2cnn(Cc3ccccc3F)c(=O)c21 |  | 2240 nM (active)
Cn1c2cc(Br)sc2c2cnn(Cc3ccc(F)cc3F)c(=O)c21 |  | 2510 nM (active)
O=C(c1c(F)cccc1F)N1CCN(S(=O)(=O)c2ccc3c(c2)OCCO3)CC1 | -3.15% (inactive) | 
Cn1c2ccsc2c2cnn(Cc3ccc(F)cc3)c(=O)c21 |  | 17800 nM (active)
Cc1cc2c(s1)c1cnn(Cc3ccc(F)cc3F)c(=O)c1n2C | 5.17% (inactive) | 
C[C@H]1CN(S(=O)(=O)c2ccc3c(c2)OCCO3)CCN1S(=O)(=O)c1c(F)cccc1F | -21.2% (inactive) | 
Cc1cc2c(s1)c1cnn(Cc3ccccc3)c(=O)c1n2C | 1.72% (inactive) | 
O=S(=O)(NC1CCN(S(=O)(=O)c2c(F)cccc2F)C1)c1ccc2c(c1)OCCO2 (stereo not drawn) | 6.08% (inactive) | 
Cc1cc2c(s1)c1cnn(Cc3cccc(Cl)c3)c(=O)c1n2C | 13.2% (inactive) | 
